# The full list was thinned out, with hits kept by preference.
# Marburg entry inh = qHTS for inhibitors of binding or entry into cells for Marburg Virus; Marburg virus pseudotyped entry inhibition, cell reporter; Potency, µM (highest dose often 37.8 µM), without a hit: at the top dose activity change, negative = inhibition, most hits filed as inhibitors; actives 1.8% (n = 300,000); AID 540276, 2011; calls by dose curve; tested in HEK293 cells; also: potency is read from the fitted curve at half-maximal effect; % is scaled to controls: 0 for no effect and ±100 for the full control effect
# Shiga toxin inh = A qHTS for Small Molecule Inhibitors of Shiga Toxin | actives 9.2% (n = 290,000) | Vero cells, Shiga toxin protein synthesis inhibition reporter | inhibition, % at 38.7 µM; in the data active = inhibition mostly above about 28%, no sharp cut-off; inactive = mostly below about 43%; also: 0% is about no effect
# VACV Venus inh = qHTS for Stage-Specific Inhibitors of Vaccinia Orthopoxvirus: Venus Reporter Primary qHTS | Potency, µM (highest dose often 36.5 µM), for the others: at the top dose activity change, negative = inhibition, hits mostly inhibitors | Vaccinia virus Venus reporter expression, fluorescence | actives 0.46% (n = 330,000) | AID 720580, 2013; calls by dose curve; tested in A549 cells; also: potency is read from the fitted curve at half-maximal effect; % is scaled to controls: 0 for no effect and ±100 for the full control effect; nearly all actives have a fitted effect of over 30% in size
# Cycloheximide cs = Cycloheximide Counterscreen for Small Molecule Inhibitors of Shiga Toxin; max response, %; actives 12% (n = 300,000); cell reporter, cycloheximide protein synthesis inhibition counterscreen; AID 2314, 2010; in the data active = max response mostly above about 13%, no sharp cut-off; inactive = mostly below about 14%; also: read at 38.3 µM for the half of the compounds with a filed dose; 0% is about no effect
# Lassa entry inh = qHTS for Inhibitors of binding or entry into cells for Lassa Virus | Potency, µM (highest dose often 37.9 µM), for inactives: at the top dose activity change, negative = inhibition, most hits filed as inhibitors | actives 1.2% (n = 300,000) | Lassa virus pseudotype entry inhibition, cell reporter | AID 540256, 2011; calls by dose curve; tested in HEK293 cells; also: potency is read from the fitted curve at half-maximal effect; % is scaled to controls: 0 for no effect and ±100 for the full control effect; nearly all actives have a fitted effect of over 50% in size
# VACV mCherry inh = qHTS for Stage-Specific Inhibitors of Vaccinia Orthopoxvirus: mCherry Reporter Primary qHTS; Vaccinia virus mCherry reporter infection, fluorescence; Potency, µM (highest dose often 36.5 µM), for inactives: at the highest dose activity change, negative = inhibition, actives largely listed as inhibitors; actives 0.63% (n = 310,000); AID 720579, 2013; calls by dose curve; tested in A549 cells; also: potency is read from the fitted curve at half-maximal effect; % is scaled to controls: 0 for no effect and ±100 for the full control effect; nearly all actives have a fitted effect of over 35% in size
# An asterisk follows results filed as active; i = inactive; u = inconclusive; x = no result shown; [ ] = remark or other dose.
SMILES,Marburg entry inh,Shiga toxin inh,VACV Venus inh,Cycloheximide cs,Lassa entry inh,VACV mCherry inh
Cc1ccccc1-c1cc2c(nn1)-c1ccccc1C2=O,u,83*,1%,18,u,-13%
Nc1ccccc1SCC(=O)Nc1cccc2ccccc12,5%[46.1 µM],x,-19%,17,-4%[46.1 µM],u
CCOC(=O)C(C)Sc1nc(-c2cccs2)ccc1C#N (centres undefined),-1%,104,-12%,25*,-27%,-14%
Cc1c(NC(=O)c2ccc(Cl)cc2)cc(C(C)C)c(O)c1S(=O)(=O)c1ccccc1,u,x,-15%,x,-29%[46.1 µM],-4%
CCC(Oc1ccccc1)C(=O)NC1CCCCCC1 (centres undefined),x,-7,x,-1,x,x
CN(C)S(=O)(=O)Oc1cccc(C(=O)Nc2cccc(Cl)c2)c1,-24%,67*,x,38*,u,x
Cn1nnnc1SCCCNCc1cccc(OCc2ccc(F)cc2)c1,u,x,-12%,x,-6%[46.1 µM],-9%
Cc1cccc(CN2CCCC(C(=O)Nc3ccc(-c4cscn4)cc3)C2)c1 (centres undefined),u,-7,u,12,u,-30%
COc1ccc(CCc2ccnc3ccccc23)cc1,u,x,-19%,x,-11%[46.1 µM],-12%
CCN1CCN(c2cc(C)c3cc(NC(=O)c4cccs4)ccc3n2)CC1,u,86,-25%,21*,-52%,-18%
CCOC(=O)c1c(C)[nH]c(N=Nc2cccc(C)c2)c1C,u,130*,-7%,64*,17%,i
Cc1cccc2c1cnn2C(=O)Nc1ccccc1Cl,16%,63*,-9%,35*,u,i
Cc1ccc2[nH]c(-c3ccccc3)c(CN(C)C)c(=O)c2c1,-4%,46,-8%,41*,-3%,-19%
O=C(NCCCO)/C(=C/c1ccc(-c2cccc([N+](=O)[O-])c2)o1)NC(=O)c1ccccc1,u,-5,1%,-4,1%,10%
O=C(Nc1ccc2ccccc2c1)c1cccc([N+](=O)[O-])c1,u,74*,-19%,20*,u,u
CC1=C(C)CC(C(=O)NNC(=O)c2csc(C)c2C)C(C(=O)O)C1 (centres undefined),u,79*,-2%,21*,u,-15%
c1ccc2c(c1)nc(NCc1ccc3c(c1)OCO3)n2CCN1CCOCC1,-10%,-2,x,-4,7%,x
c1ccc2c(c1)oc1c(N3CCN(Cc4ccc5c(c4)OCO5)CC3)ncnc12,u,98*,x,36*,u,x
COc1cccc(NC(=S)Nc2cccc3ccccc23)c1,-7%[46.1 µM],110*,-7%,85*,4%[46.1 µM],u
O=C(O)c1cc(NC(=O)c2ccc(Cl)c([N+](=O)[O-])c2)cc(C(=O)O)c1,0%[46.1 µM],-6,-11%,-1,4%,i
CCCOc1ccc(C2=NC(c3ccc(F)cc3)=Nc3ccc(OC)cc3N2)cc1,1%[46.1 µM],x,-13%,x,-19%[46.1 µM],-7%
O=C(CSc1ccccn1)Nc1ccc2c(c1)oc1ccccc12,u,57*,-9%,42*,17%,i
CC(=O)OC[C@H]1O[C@@H](ON=C2C[C@@H](O)[C@@H](O)[C@@H]3[C@H]4C(=O)N(Cc5ccccc5)C(=O)[C@@H]4CC[C@@H]23)[C@H](OC(C)=O)[C@@H](OC(C)=O)[C@H]1OC(C)=O,-9%[14.2 µM],x,x,x,u,x
CC1CC1c1ccc(/C=C(\C#N)C(=O)Nc2ccc(Cl)cc2)o1 (centres undefined),u,113*,-23%,63*,u,-17%
O=C(O)c1ccc(N/N=C/c2ccc(F)c(F)c2)cc1,7.1µM*,35,4%,15*,6.3µM*,-14%
SMILES,Marburg entry inh,Shiga toxin inh,VACV Venus inh,Cycloheximide cs,Lassa entry inh,VACV mCherry inh
C(=C\c1nc(N2CCCCCC2)c2ccccc2n1)/c1ccccc1,11µM*,36*,u,23*,-5%,u
O=C(Nc1ccc(Cl)c(S(=O)(=O)N2CCOCC2)c1)c1ccc(Cl)nc1,u,x,-27%,x,u,-11%
Cc1ccc(SCC(=O)NCc2ccco2)cc1,-10%,40,1%,17*,16%,-14%
CCOc1ccc(NC(=O)N2CCN(Cc3cc(=O)n4nc(-c5ccc(OC)cc5)sc4n3)CC2)cc1,x,x,-6%,x,16%[46.1 µM],-9%
COc1cc(C2NC(=O)NC(c3ccccc3)=C2C(C)=O)cc([N+](=O)[O-])c1O (centres undefined),x,7,x,-4,x,x
N#Cc1nc(-c2cccs2)oc1NCc1ccccc1,6%[46.1 µM],29,-12%,24*,18%,x

# Source: PubChem BioAssay (National Center for Advancing Translational Sciences (NCATS))
